LMNA splice mod: LMNA splicing modulation; HeLa LMNA splicing GFP/RFP minigene ratio, 48 h; 200,000 tested, 0.01% active; Potency, µM (titrated, usually from 46.1 µM), for inactives: at the top dose ratio change, negative = inhibition, hits mostly inhibitors; active = well fitted inhibition curve with a large enough effect in the signal ratio, with a control signal flat, not every such curve was filed as active; inconclusive = small, poorly fitted or top-dose-only effect, or effect the other way, or a change in a side signal; the % refers to the signal ratio
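S3 HeLa cells stably expressing lamin A-EGFP splicing minigene plus DsRed2, 600 cells/well, 48 h compound exposure at 37C. Laser-scanning cytometry; analysed as GFP (500-530 nm)/RFP (575-640 nm) total intensity ratio; 0.5% DMSO vehicle.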
GAA glycogen: inhibitors or activators of human alpha-glucosidase glycogen cleavage | recombinant GAA, glycogen substrate, Amplex Red glucose oxidase fluorescence | P10253 | Potency, µM (series often up to 76.4 µM), for the others: top-dose activity change, negative = inhibition, hits mostly inhibitors | 300,000 tested, 0.38% active;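 also: 0% = full enzyme reaction and -100% = no-enzyme basal signal; the screen sought inhibitors and activators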
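Recombinant human enzyme (4 nM); glycogen substrate; 37 C, 40 min, pH 5.0. Readout: coupled glucose oxidase/Amplex Red fluorescence.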
N370S GC: inhibits or activates N370S mutant glucocerebrosidase. AID 2101. N370S GC spleen homogenate, 4MU-glucoside fluorescence. 330,000 tested, 0.092% active. Potency, µM (highest dose often 59.4 µM), for the others: at the top dose activity change, negative = inhibition, hits mostly inhibitors;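 also: 0% = full enzyme activity and -100% = no enzyme basal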
GAA inh: inhibitors of human lysosomal alpha-glucosidase; P10253; purified human GAA, 4-MU-alpha-glucoside fluorescence; Potency, µM (doses to about 76.9 µM), for inactives: top-dose activity change, negative = inhibition, usual class: inhibitors; 200,000 tested, 0.005% active;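 also: plate controls were uninhibited enzyme wells for no effect and no-enzyme background for full effect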
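Activity normalized between no-enzyme (basal) and enzyme-only wells. Conditions: 4 nM human enzyme, 400 uM fluorogenic substrate, citrate/phosphate pH 5.0 with Tween-20, 20 min room temperature, compounds up to 77 uM.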
aGlu spleen mod: inhibits or activates alpha-glucosidase in human spleen homogenate; AID 2112; Potency, µM (titrated, usually from 79.9 µM), inactives show at the highest dose activity change, negative = inhibition, usual class: inhibitors; human spleen homogenate, 4-MU-alpha-glucoside fluorescence; 240,000 tested, 0.006% active;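 also: 0% = enzyme with vehicle and -100% = no enzyme basal signal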
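Human spleen homogenate (1 ug) incubated with compounds and 1 mM 4-methylumbelliferyl-alpha-D-glucopyranoside in pH 5.0 citrate/phosphate buffer, 37 C, 40 min. Stopped at pH 10; 4-MU fluorescence (Ex 365/Em 440 nm); AC50 by Hill fit.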
Luc counter: Kinase-Glo luciferase inhibition (counter-screen); Q27757; Potency, µM (doses to about 38.3 µM), for the others: at the top dose activity change, negative = inhibition, most hits filed as inhibitors; Kinase-Glo luciferase, ATP luminescence, 8 min; 200,000 tested, 0.28% active; also: nearly all actives have a fitted effect of over 60% in size
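Light output from Kinase-Glo luciferase with luciferin and 10 uM ATP in 50 mM imidazole pH 7.2, KCl, MgCl2, Tween 20, BSA; compound pin-delivered, 8-min ambient incubation, then luminescence read.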
* hit, by the source's call; ? = inconclusive; / = no result shown; ! = not active in a repeat; [ ] = another dose, or the depositor's remark. Sampled rows, rich in hits. Any-hit rate of the full collection: about 0.52%. Unless noted, calls follow the shape of the dose curve; as a rule, active = well fitted curve in the direction sought with a large enough effect; inconclusive = small, poorly fitted or top-dose-only effect, or another doubt; inactive = no such curve, though single readings can be large; an effect the other way counts as inactive or inconclusive. Unless noted, % is scaled to controls: 0 for no effect and ±100 for the full control effect; potency is read from the fitted curve at half-maximal effect.

SMILES	LMNA splice mod	GAA glycogen	N370S GC	GAA inh	aGlu spleen mod	Luc counter
Cc1cc2c(n1-c1ccc(C(=O)NCCc3ccccc3)cc1)CCC(C)C2 (stereo unspecified)	?	1%[76.3 µM]	/	/	/	/
O=C(NNC(=O)c1ccccc1-n1cccc1)c1ccc(Cl)cc1Cl	-4%[0.0737 µM]	6%	6%	?	5%	0%
COc1cccc(-c2nn(C)c3sc(C(=O)NCCc4cccc(C)c4)cc23)c1	/	-18%[76.3 µM]	/	/	/	/
Oc1ccc(-c2[nH]ncc2-c2cnn(-c3ccccc3)c2)c(O)c1	/	-9%	-9%	6%	-6%	-1%
Cc1c(C)n(Cc2ccc(Cl)cc2)c2ccc(C(=O)NCCN3CCOCC3)cc12	/	/	10µM*	/	/	/
CCn1c(SCC(=O)c2ccc(O)c(O)c2)nnc1-c1ccccc1	-22%	7.9µM*	-7%	?	-8%	-1%
Cc1sc2nc(CN3CCN(c4ccc(O)cc4)CC3)[nH]c(=O)c2c1C	/	16µM*	0%	/	3%	/
O=C(c1ccccc1)n1c(=S)nc2ccccn21	-8%	12%	-6%	-1%	3%	/
CC(=O)c1cccc(NS(=O)(=O)c2cccc(C(=O)O)c2)c1	/	/	/	/	/	-1%
O=C(NNC(=O)c1sccc1-n1cccc1)Nc1ccccc1	/	13µM*	3%	1%	5%	0%
C=C(C)C1CC=C(C)C(OC(C)=O)C1 (stereo unspecified)	/	/	13%	/	-5%	/
Cc1ccc(OCc2nc(-c3ccccn3)no2)c(Br)c1	?	4%	-6%[2.35 µM]	-14%	-16%	10µM*
CCc1cc2c(cc3c(=O)n(CCCC(=O)NCc4cccc(Cl)c4)ncn32)s1	/	2%[76.3 µM]	/	/	/	/
Cc1ccc(CNC(=O)CN(c2cc(C)cc(C)c2)S(=O)(=O)c2c(C)[nH]c(=O)[nH]c2=O)cc1	/	-13%[76.3 µM]	/	/	/	/
CNc1nc(NCc2ccccc2)c2ccccc2n1	/	-10%[76.3 µM]	29%	/	/	/
COC(=O)C(N)Cc1ccc(O)c(O)c1 (stereo unspecified)	-2%	3.1µM*	-6%	-3%	-11%	-4%
CN(CCCC(=O)O)S(=O)(=O)c1ccc2c(c1)C(=O)c1cc(S(=O)(=O)N(C)CCCC(=O)O)ccc1-2	/	25µM*	-5%	/	/	/
CN(C)C(/C=C/Nc1ccc(O)cc1)=C(C#N)C#N	-4%[46 µM]	7.9µM*	-4%	-11%	-2%	-2%
Fc1ccccc1-n1ncc2c1ncn1nc(-c3ccccc3Cl)nc21	/	0%[76.3 µM]	/	/	/	/
CCc1cccc(NC(=O)CSc2nncn3c2cc2sccc23)c1	/	12%[76.3 µM]	/	/	/	/
O=C(Cn1c(=O)nc(-c2ccccc2)c2ccccc21)NCCc1ccccc1	-4%[46 µM]	/	/	/	/	/
Oc1ccc(NC(=S)Nc2ccc(F)cc2)cc1	/	11µM*	-18%	/	/	/
Nc1cccc(-c2nc3ccc(N)cc3s2)c1	-7%	-2%	7%	?	15%	13µM*
Nc1ccc(-c2nc3ccc(N)cc3s2)cc1	/	-19%	?	/	?	/
Cc1ccc(-c2cnc(NCc3c(F)cccc3Cl)n2C)cc1	/	22µM*	/	/	/	/
SMILES	LMNA splice mod	GAA glycogen	N370S GC	GAA inh	aGlu spleen mod	Luc counter
NNC(=O)c1nn(-c2ccc(Cl)cc2)cc1O	-20%[46 µM]	28µM*	-22%	9%	-6%	/
CCOc1ccc(NC(=O)c2ccccn2)cc1	3%	13%	5%	-3%	-2%	13µM*
CCc1ccc(NC(=S)Nc2cc(OC)c(NC(=O)C(C)C)cc2OC)cc1	/	12µM*	3%	2%	2%	-1%
Cc1nn(C)cc1C(=O)NNC(=S)Nc1ccccc1	-3%	?	-22%	-2%	5%	1%
O=C(NCc1ccc(Cl)cc1)c1cnc(N2CCCCC2)c2ccccc12	-6%[46 µM]	/	/	/	/	/
Cc1ccc(C)n1-c1ccc(-c2nnc3n2CCCCC3)s1	?	35µM*	0%	2%	-3%	-6%
C[C@H]1C2=C3C(CC[C@H]4C(OCc5ccc(F)cc5C(F)(F)F)OC[C@](C)([C@@H]34)N(C(=O)OC(C)(C)C)C2)C(CO)C1CO (stereo partly specified)	/	/	-11%	/	6%	-2%
COc1cccc(-c2nccc(NCc3cccs3)n2)c1	?	/	4µM*	/	9%	/
N#Cc1nc(Cc2ccccc2)oc1NCc1ccccc1	?	50µM*	7%	-4%	-5%	5%
Cc1ccc(-c2noc(CN(C3CCCCC3)S(=O)(=O)c3ccc(F)cc3)n2)cc1	/	-5%[76.3 µM]	/	/	/	/
COc1cc(/C=N/N(C)C)cc(Br)c1O	/	4.5µM*	0%	/	-4%	/
CCC1=C2CC[C@H]3C(=O)N(CC)C(=O)[C@H]3[C@H]2[C@@]2(C)C(=NCCc3c[nH]c4ccccc34)OC(=O)N2C1=O	/	/	-2%	/	-8%	5%
O=C(/C=C/Nc1ccc(F)cc1F)c1ccco1	7%[46 µM]	10%	3%	6%	-5%	10µM*
CC(/C=C/C(=O)NO)=C\[C@@H](C)C(=O)c1ccc(N(C)C)cc1	/	/	18µM*!	/	-7%	1%[39.9 µM]
O=C1NC[C@H](c2ccccc2)N1	/	/	-6%	/	5%	0%

Screening results as filed in PubChem BioAssay.
